# Results published in the supplement of paper PMC8728848.
# Shown is part of a subset that was picked to be rich in the strongest signals.
# How the values were obtained:
# Experiment in all cases: glycan array binding signal (z-score within array); higher = stronger binding
# Conditions in all cases: glycan notation: IUPAC condensed, linker removed
# Gal3S(b1-4)Glc = biological target: Gal3S(b1-4)Glc
# Outline: (§1)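 The binding signal is a Z-score computed within each array. Data were drawn from 3228 arrays in the Consortium for Functional Glycomics database, restricted to those with a known protein sequence. Scores were averaged over arrays of the same protein sequence at different concentrations or buffers, and over linkers, and negative values can be taken as non-binding.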
# Gal3S(b1-4)GlcNAc = biological target: Gal3S(b1-4)GlcNAc
# Outline: as §1
# [1] = biological target: Gal3S(b1-4)[Fuc(a1-3)]Glc6S
# Outline: as §1
# Gal4S(b1-4)GlcNAc = biological target: Gal4S(b1-4)GlcNAc
# Outline: as §1
# Gal6S(b1-4)Glc6S = biological target: Gal6S(b1-4)Glc6S
# Outline: as §1
# GalNAc(b1-3)Gal = biological target: GalNAc(b1-3)Gal
# Outline: as §1
# [2] = biological target: GalNAc(b1-3)Gal(a1-4)Gal(b1-4)GlcNAc(b1-3)Gal(b1-4)Glc
# Outline: as §1
# GalNAc3S(b1-4)GlcNAc3S = biological target: GalNAc3S(b1-4)GlcNAc3S
# Outline: as §1
# GalNAc4S6S(b1-4)GlcNAc = biological target: GalNAc4S6S(b1-4)GlcNAc
# Outline: as §1
# Glc(a1-6)Glc(a1-6)Glc = biological target: Glc(a1-6)Glc(a1-6)Glc
# Outline: as §1
# GlcA(b1-3)GlcNAc = biological target: GlcA(b1-3)GlcNAc
# Outline: as §1
# [3] = biological target: GlcNAc(b1-2)[GlcNAc(b1-4)]Man(a1-3)[GlcNAc(b1-4)][GlcNAc(b1-2)[GlcNAc(b1-6)]Man(a1-6)]Man(b1-4)GlcNAc(b1-4)[Fuc(a1-6)]GlcNAc
# Outline: as §1
# [4] = biological target: GlcNAc(b1-3)Gal(b1-4)GlcNAc
# Outline: as §1
# [5] = biological target: GlcNAc(b1-3)Gal(b1-4)GlcNAc(b1-3)Gal(b1-4)GlcNAc(b1-2)Man(a1-3)[GlcNAc(b1-3)Gal(b1-4)GlcNAc(b1-3)Gal(b1-4)GlcNAc(b1-2)Man(a1-6)]Man(b1-4)GlcNAc(b1-4)[Fuc(a1-6)]GlcNAc
# Outline: as §1
# Man(a1-2)Man(a1-3)Man = biological target: Man(a1-2)Man(a1-3)Man
# Outline: as §1
# [6] = biological target: Neu5Ac(a2-3)Gal(b1-4)GlcNAc
# Outline: as §1
# [7] = biological target: Neu5Ac(a2-3)Gal(b1-4)GlcNAc(b1-2)[Neu5Ac(a2-3)Gal(b1-4)GlcNAc(b1-6)]Man(a1-6)[Neu5Ac(a2-3)Gal(b1-4)GlcNAc(b1-2)Man(a1-3)]Man(b1-4)GlcNAc(b1-4)GlcNAc
# Outline: as §1
# [8] = biological target: Neu5Ac(a2-3)Gal(b1-4)GlcNAc(b1-2)[Neu5Ac(a2-3)Gal(b1-4)GlcNAc(b1-6)]Man(a1-6)[Neu5Ac(a2-3)Gal(b1-4)GlcNAc(b1-2)Man(a1-3)][GlcNAc(b1-4)]Man(b1-4)GlcNAc(b1-4)GlcNAc
# Outline: as §1
# [9] = biological target: Neu5Ac(a2-3)Gal(b1-4)GlcNAc(b1-3)Gal(b1-4)GlcNAc(b1-2)Man(a1-3)[Neu5Ac(a2-3)Gal(b1-4)GlcNAc(b1-3)Gal(b1-4)GlcNAc(b1-2)Man(a1-6)]Man(b1-4)GlcNAc(b1-4)GlcNAc
# Outline: as §1
# [10] = biological target: Neu5Ac(a2-3)Gal(b1-4)GlcNAc(b1-6)GalNAc
# Outline: as §1
# [11] = biological target: Neu5Ac(a2-3)Gal(b1-4)[Fuc(a1-3)]GlcNAc(b1-6)[Gal(b1-3)]GalNAc
# Outline: as §1
# [12] = biological target: Neu5Ac(a2-3)[Neu5Ac(a2-6)]GalNAc
# Outline: as §1
# Neu5Ac(a2-6)Gal(b1-4)Glc = biological target: Neu5Ac(a2-6)Gal(b1-4)Glc
# Outline: as §1
# [13] = biological target: Neu5Ac(a2-6)Gal(b1-4)GlcNAc(b1-2)Man(a1-3)[GlcNAc(b1-4)][Neu5Ac(a2-6)Gal(b1-4)GlcNAc(b1-2)Man(a1-6)]Man(b1-4)GlcNAc(b1-4)GlcNAc
# Outline: as §1
# [14] = biological target: Neu5Ac(a2-6)Gal(b1-4)GlcNAc(b1-2)Man(a1-3)[Neu5Ac(a2-6)Gal(b1-4)GlcNAc(b1-2)Man(a1-6)]Man(b1-4)GlcNAc(b1-4)GlcNAc
# Outline: as §1
# [15] = biological target: Neu5Ac(a2-6)Gal(b1-4)GlcNAc(b1-2)Man(a1-6)Man(b1-4)GlcNAc(b1-4)GlcNAc
# Outline: as §1
# [16] = biological target: Neu5Ac(a2-6)Gal(b1-4)GlcNAc(b1-2)Man(a1-6)[Gal(b1-4)GlcNAc(b1-2)Man(a1-3)]Man(b1-4)GlcNAc(b1-4)GlcNAc
# Outline: as §1
# [17] = biological target: Neu5Ac(a2-6)Gal(b1-4)GlcNAc(b1-2)Man(a1-6)[GlcNAc(b1-2)Man(a1-3)]Man(b1-4)GlcNAc(b1-4)GlcNAc
# Outline: as §1
# [18] = biological target: Neu5Ac(a2-6)Gal(b1-4)GlcNAc(b1-3)Gal(b1-4)GlcNAc(b1-6)[Gal(b1-3)]GalNAc
# Outline: as §1
# [19] = biological target: Neu5Ac(a2-6)GlcNAc(b1-4)GlcNAc(b1-4)GlcNAc
# Outline: as §1
# [20] = biological target: Neu5Ac(a2-8)Neu5Ac(a2-3)Gal(b1-4)GlcNAc
# Outline: as §1
# [21] = biological target: Neu5Ac(a2-8)Neu5Ac(a2-3)[GalNAc(b1-4)]Gal(b1-4)Glc
# Outline: as §1
# [22] = biological target: Neu5Gc(a2-3)Gal(b1-4)GlcNAc(b1-3)Gal(b1-4)GlcNAc(b1-2)Man(a1-3)[Neu5Gc(a2-3)Gal(b1-4)GlcNAc(b1-3)Gal(b1-4)GlcNAc(b1-2)Man(a1-6)]Man(b1-4)GlcNAc(b1-4)GlcNAc
# Outline: as §1
binder,measurement,setting,value
FimA-N2 (Actinomyces oris) (protein) MHHHHHHSSGVDLGTENLYFQSNAWIYDVNVYPKNEAIDVDKTIQAQKLNGYGVGSLIKFPVESTAPTLDAKSFYKYFQLKDTLDERLSEVTATDVSLEGTPLQPTDYKVETKQQTVTVTFTAEGLKKIKAAPGKKVSAVFQGKVTKAGNGAITNRAQVISDTLYAEQPPTPETPPTDPENPPTSDEVISRWGDLSIKKVDTHQQGQTKA,glycan array binding signal (z-score),Gal3S(b1-4)Glc,0.216
same,glycan array binding signal (z-score),Gal3S(b1-4)GlcNAc,2.69
same,glycan array binding signal (z-score),[1],3.08
same,glycan array binding signal (z-score),Gal4S(b1-4)GlcNAc,3.9
same,glycan array binding signal (z-score),Gal6S(b1-4)Glc6S,-0.257
same,glycan array binding signal (z-score),GalNAc(b1-3)Gal,2.41
same,glycan array binding signal (z-score),[2],1.53
same,glycan array binding signal (z-score),GalNAc3S(b1-4)GlcNAc3S,0.248
same,glycan array binding signal (z-score),GalNAc4S6S(b1-4)GlcNAc,-0.331
same,glycan array binding signal (z-score),Glc(a1-6)Glc(a1-6)Glc,-0.88
same,glycan array binding signal (z-score),GlcA(b1-3)GlcNAc,0.654
same,glycan array binding signal (z-score),[3],-0.355
same,glycan array binding signal (z-score),[4],0.299
same,glycan array binding signal (z-score),[5],-0.07
same,glycan array binding signal (z-score),Man(a1-2)Man(a1-3)Man,0.075
same,glycan array binding signal (z-score),[6],-0.301
same,glycan array binding signal (z-score),[7],-0.853
same,glycan array binding signal (z-score),[8],-0.874
same,glycan array binding signal (z-score),[9],-0.355
same,glycan array binding signal (z-score),[10],1.38
same,glycan array binding signal (z-score),[11],1.73
same,glycan array binding signal (z-score),[12],-1.07
same,glycan array binding signal (z-score),Neu5Ac(a2-6)Gal(b1-4)Glc,0.148
same,glycan array binding signal (z-score),[13],-1.7
same,glycan array binding signal (z-score),[14],0.297
same,glycan array binding signal (z-score),[15],-0.759
same,glycan array binding signal (z-score),[16],-1.01
same,glycan array binding signal (z-score),[17],0.589
same,glycan array binding signal (z-score),[18],-0.597
same,glycan array binding signal (z-score),[19],0.675
same,glycan array binding signal (z-score),[20],-0.815
same,glycan array binding signal (z-score),[21],-1.37
same,glycan array binding signal (z-score),[22],-0.144
